# Measurements as given in PubChem BioAssay (Tox21).
# Activity calls are given as the source filed them. The call rests on the fitted dose curve; in most records, active means well fitted activation curve with a large enough effect in the repeat runs; inconclusive means weak or mixed curves; inactive means flat fitted curve, though single readings scatter.
# Test: A CellTox Green Cytotoxicity Assay to monitor cytotoxicity in HepG2 cells - 0 hour (AID 1224882); further: nearly all actives have a fitted effect of over 35% in size
# Conditions: CellTox Green fluorescence; series mostly up to 76.8 µM; cytotoxicity: at the top concentration
# From the text: National Center for Advancing Translational Sciences [NCATS]
# NIH Chemical Genomics Center [NCGC]
# U.S. Environmental Protection Agency [EPA]
# National Institutes of Environmental Health Sciences [NIEHS]
# National Toxicology Program [NTP]
# Cell-based models are critical for drug discovery. Determining the natural cytotoxic effects resulting from test compounds is an essential research activity. A CellTox Green Cytotoxicity Assay to monitor cytotoxicity in real time of continues cell culture during 40 hours of the compound treatment was used to screen Tox21 10K library compounds in HepG2 cells. CellTox Green Cytotoxicity Assay is a nonlytic, homogeneous, biofluorescent method to measure cytotoxicity in cell culture after experimental manipulation. The assay system uses a proprietary asymmetric cyanine dye that is excluded from viable cells but preferentially stains the dead cell's DNA. […] Viable cells produce no appreciable increases in fluorescence. Therefore, the fluorescence signal produced by the binding interaction with dead cell DNA is proportional to cytotoxicity.
# The mixture of HepG2 cell suspension and reagents were dispensed at 600cells/6 ul/well in 1536-well tissue culture treated black solid bottom plates using a Multidrop dispenser. After the assay plates were incubated at a 37 C/5% CO2 incubator for 5 hours, 23 nL of compounds dissolved in DMSO, positive and negative controls was transferred to the assay plate by a pintool work station. The plates were incubated at 37 C for 40 hours. The fluorescence intensity were measured at 0h, 8h, 16h, 24h, 32h and 40h time points using ViewLux plate reader during compound treatment.
# On the % scale 0 is the no-effect control and ±100 the full control effect.
row,SMILES,cytotoxicity
1,OC(c1ccc(F)cc1)(c1cncnc1)c1ccccc1Cl (stereo not given),0.953% (inactive)
2,COc1cc(OC)nc(NC(=O)NS(=O)(=O)c2ncccc2C(=O)N(C)C)n1,1.95% (inactive)
3,C[C@]12CC[C@H]3[C@@H](CCC4=CC(=O)CC[C@@]43C)[C@@H]1CC[C@@H]2C(=O)O,-2.95% [at 35.3 µM] (inactive)
4,Nc1cnn(-c2ccccc2)c(=O)c1Cl,-4.9% (inactive)
5,C=CCC1=C(C)[C@@H](OC(=O)[C@@H]2[C@@H](C=C(C)C)C2(C)C)CC1=O,-1.94% (inactive)
6,CCC#N,0.17% (inactive)
7,NC1=NC(=O)C(c2ccccc2)O1 (stereo not given),-15.1% [at 35.3 µM] (inactive)
8,COP(=S)(OC)Oc1ccc(S(N)(=O)=O)cc1,-16.8% [at 35.3 µM] (inactive)
9,COC(C)(C)C,6.05% (inactive)
10,CNC(=O)Oc1c(C(C)(C)C)cc(C)cc1C(C)(C)C,-0.256% (inactive)
11,Nc1cc(Cl)ccc1O,1.64% (inactive)
12,C[N+](C)=CCl,-1.43% (inactive)
13,CC(C)(C)NCC(O)c1cc(Cl)c(N)c(Cl)c1 (stereo not given),14.7% [at 35.3 µM] (inactive)
14,CNC(=O)Oc1cccc(C(C)C)c1,-6.52% (inactive)
15,CN1CCC(N(Cc2ccccc2)c2ccccc2)CC1,-2.57% [at 35.3 µM] (inactive)
16,CCN(Cc1ccc(Cl)nc1)/C(=C/[N+](=O)[O-])NC,-8.45% [at 35.3 µM] (inactive)
17,C#CCN1C(=O)COc2cc(F)c(N3C(=O)C4=C(CCCC4)C3=O)cc21,-0.132% (inactive)
18,CC1(C)CON(Cc2ccccc2Cl)C1=O,-5.31% (inactive)
19,CC(Oc1ccc(Oc2ncc(C(F)(F)F)cc2Cl)cc1)C(=O)O (stereo not given),2.48% (inactive)
20,CCOP(=S)(Oc1cnc(C(C)(C)C)nc1)OC(C)C (stereo not given),-7.29% (inactive)

row,SMILES,cytotoxicity
1,O=C1OC(CCN2CCCCC2)OC1(c1ccccc1)c1ccccc1 (stereo not given),-7.9% [at 35.3 µM] (inactive)
2,[O]=[Cd],5.14% (inactive)
3,O=C(NCO)NCO,-7.8% (inactive)
4,CCCCOC(=O)[C@@H](C)Oc1ccc(Oc2ccc(C#N)cc2F)cc1,-2.71% (inactive)
5,CCc1cc2c(s1)-n1c(C)nnc1CN=C2c1ccccc1Cl,2.01% [at 35.3 µM] (inactive)
6,CC(=O)Nc1cc([As](=O)(O)O)ccc1O,0.0867% [at 35.3 µM] (inactive)
7,N#CC(Cl)(Cl)Cl,-0.833% (inactive)
8,O=C1CN2CCOC2(c2ccccc2Cl)c2cc(Cl)ccc2N1 (stereo not given),-2.08% [at 35.3 µM] (inactive)
9,CCOP(=O)(N=C1SCCS1)OCC,2.76% (inactive)
10,C[C@H]1CCC[C@H](O)CCCCCc2cc(O)cc(O)c2C(=O)O1,-0.414% (inactive)
11,Nc1c(Br)cc([N+](=O)[O-])cc1[N+](=O)[O-],-3.23% (inactive)
12,CC(C)CC(N(C)C)C1(c2ccc(Cl)cc2)CCC1 (stereo not given),-12.6% [at 35.3 µM] (inactive)
13,O=C1c2ccccc2C(=O)c2ccccc21,5.37% [at 15.8 µM] (inactive)
14,Cc1ncsc1CCCl,0.259% [at 35.3 µM] (inactive)
15,O=C(Nc1ccccc1)N(Cc1ccc(Cl)cc1)C1CCCC1,-6.42% (inactive)
16,CC(C(=O)c1ccccc1)N(C)C (stereo not given),-2.2% [at 35.3 µM] (inactive)
17,O=C1CN=C(c2ccccc2)c2cc([N+](=O)[O-])ccc2N1,0.896% [at 35.3 µM] (inactive)
18,CC(Cl)(Cl)[N+](=O)[O-],1.22% (inactive)
19,O=[N+]([O-])c1cccc2cccnc12,0.914% (inactive)
20,Cc1ncc2n1-c1ccc(Cl)cc1C(c1ccccc1F)=NC2,-7.94% [at 35.3 µM] (inactive)
